Assay results: PubChem BioAssay (Tox21)
Records with an inconclusive call do not appear. Active and inactive are the calls of the source. Unless noted, the call rests on the fitted dose curve; in most records, active means well fitted curve in the direction sought with a large enough effect in the repeat runs; inconclusive means weak or mixed curves; inactive means no such curve, though single readings can be large; an effect the other way counts as inactive or inconclusive.

How the values were obtained:
[1] = qHTS assay to identify aromatase inhibitors - cell viability counter screen (AID 743084);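 further: cells stimulated with testosterone during compound exposure; nearly all actives have a fitted effect of over 55% in size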
[2] = target: Aryl hydrocarbon receptor (Homo sapiens) (UniProt P35869); experiment: qHTS assay to identify small molecule that activate the aryl hydrocarbon receptor (AhR) signaling pathway (AID 743085);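 further: HG2L7.5c1 human HepG2 liver cells with stably integrated DRE-driven firefly reporter; series mostly up to about 70 µM; nearly all actives have a fitted effect of over 15% in size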
Aryl hydrocarbon receptor (Homo sapiens), sequence (P35869 whole entry, looked up): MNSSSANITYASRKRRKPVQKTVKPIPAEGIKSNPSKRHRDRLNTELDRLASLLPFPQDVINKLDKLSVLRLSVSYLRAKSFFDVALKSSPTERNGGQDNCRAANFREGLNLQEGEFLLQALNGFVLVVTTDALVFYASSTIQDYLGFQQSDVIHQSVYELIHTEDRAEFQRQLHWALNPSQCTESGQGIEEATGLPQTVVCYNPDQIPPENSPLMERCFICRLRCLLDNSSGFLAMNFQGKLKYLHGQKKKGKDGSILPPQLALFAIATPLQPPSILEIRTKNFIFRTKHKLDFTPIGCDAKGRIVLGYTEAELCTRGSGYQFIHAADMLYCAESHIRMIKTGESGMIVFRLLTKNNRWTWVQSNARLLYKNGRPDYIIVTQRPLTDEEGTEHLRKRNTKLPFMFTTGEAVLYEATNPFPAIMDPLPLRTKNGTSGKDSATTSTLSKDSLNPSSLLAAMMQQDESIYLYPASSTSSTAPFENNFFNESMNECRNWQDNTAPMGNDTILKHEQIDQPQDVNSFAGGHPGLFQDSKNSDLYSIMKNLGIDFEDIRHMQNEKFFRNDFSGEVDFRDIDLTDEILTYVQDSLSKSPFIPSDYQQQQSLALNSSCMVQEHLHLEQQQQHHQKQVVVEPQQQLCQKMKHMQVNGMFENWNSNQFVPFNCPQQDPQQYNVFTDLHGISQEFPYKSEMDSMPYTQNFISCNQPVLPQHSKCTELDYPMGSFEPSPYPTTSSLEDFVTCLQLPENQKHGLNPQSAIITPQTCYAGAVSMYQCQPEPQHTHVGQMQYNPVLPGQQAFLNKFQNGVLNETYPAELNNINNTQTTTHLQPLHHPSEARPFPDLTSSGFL
Method in brief: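 Compounds were tested in HepG2 hepatocellular carcinoma cells harbouring a stably integrated luciferase gene under control of 20 DREs. Increased reporter signal after 24 h treatment at 37C was taken as AhR activation.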

[3] = qHTS assay to identify small molecule that activate the aryl hydrocarbon receptor (AhR) signaling pathway - cell viability counter screen (AID 743086);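 further: HepG2 liver cells carrying the AhR DRE luciferase reporter; series mostly up to about 70 µM; nearly all actives have a fitted effect of over 45% in size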
Method in brief: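 HepG2-AhR-luc (HG2L7.5c1) cells, 4000/well, were preincubated 5 h at 37C, exposed to compound in qHTS format for 24 hr at 37C, then given CellTiter-Fluor for 30 min; viability was read as fluorescence in the reporter wells.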

[4] = target: Peroxisome proliferator-activated receptor gamma (Homo sapiens) (UniProt P37231); experiment: qHTS assay to identify small molecule agonists of the peroxisome proliferator-activated receptor gamma (PPARg) signaling pathway (AID 743094; active means well fitted activation curve with a large enough effect in the signal ratio in the repeat runs, not every such curve was filed as active; the % refers to the signal ratio)
Peroxisome proliferator-activated receptor gamma (Homo sapiens), sequence (P37231 whole entry, looked up): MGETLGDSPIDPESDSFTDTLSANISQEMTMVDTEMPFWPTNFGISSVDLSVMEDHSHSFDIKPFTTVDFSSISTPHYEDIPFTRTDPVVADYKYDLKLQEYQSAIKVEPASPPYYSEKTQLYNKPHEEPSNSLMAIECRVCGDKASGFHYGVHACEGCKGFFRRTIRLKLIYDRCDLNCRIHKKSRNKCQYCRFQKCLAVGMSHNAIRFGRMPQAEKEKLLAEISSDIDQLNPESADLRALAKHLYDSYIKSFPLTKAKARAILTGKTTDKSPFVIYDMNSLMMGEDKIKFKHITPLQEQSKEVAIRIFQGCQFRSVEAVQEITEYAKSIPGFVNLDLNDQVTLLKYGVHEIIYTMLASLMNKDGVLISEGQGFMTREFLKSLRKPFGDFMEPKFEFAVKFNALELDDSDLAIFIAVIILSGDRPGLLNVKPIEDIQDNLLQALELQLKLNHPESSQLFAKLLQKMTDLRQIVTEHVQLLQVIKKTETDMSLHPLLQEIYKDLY
Method in brief: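 Agonist activity was taken from a beta-lactamase reporter (FRET substrate, 1 h at room temperature) in HEK293H cells carrying a PPARg UAS-bla construct. Compounds in DMSO were incubated 17 h at 37C after a 5 h cell pre-incubation.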

[5] = target: Peroxisome proliferator-activated receptor gamma (Homo sapiens) (UniProt P37231); experiment: qHTS assay to identify small molecule antagonists of the peroxisome proliferator-activated receptor gamma (PPARg) signaling pathway (AID 743191; calls by dose curve; further: series mostly up to about 63 µM; nearly all actives have a fitted effect of over 30% in size)
Method in brief: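 GeneBLAzer PPARg UAS-bla HEK293H cells carrying a UAS-driven beta-lactamase reporter were plated at 3000 cells/well, preincubated 5 h at 37C, then given compound for 17 h at 37C; LiveBLAzer B/G FRET substrate was read after 1 h at room temperature.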

[6] = qHTS assay to identify small molecule antagonists of the peroxisome proliferator-activated receptor gamma (PPARg) signaling pathway - cell viability counter screen (AID 743194); further: nearly all actives have a fitted effect of over 55% in size
Method in brief: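 PPARg-UAS-bla HEK293H cells were plated, rested 5 h at 37 C, then treated with compounds plus rosiglitazone (50 nM final) for 17 h at 37 C; viability was then read by CellTiter-Glo luminescence after 30 min at room temperature.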

[7] = qHTS assay for small molecule agonists of the antioxidant response element (ARE) signaling pathway - cell viability counter screen (AID 743203; calls by dose curve; further: nearly all actives have a fitted effect of over 55% in size)
Method in brief: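 Viability counter screen: CellTiter-Glo luminescence, read after 30 min at room temperature, in ARE-bla HepG2 wells. Compound exposure lasted 16 h at 37C/5% CO2, following a 5 h pre-incubation of the cells after plating.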

[8] = qHTS assay to identify small molecule agonists of the peroxisome proliferator-activated receptor delta (PPARd) signaling pathway - cell viability counter screen (AID 743211); further: nearly all actives have a fitted effect of over 55% in size
Method in brief: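 Counter screen for cytotoxicity run in parallel with the PPARd reporter screen. Beta-lactamase reporter HEK293H cells exposed to compounds 17 h; ATP-based CellTiter-Glo luminescence quantified viability.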

[9] = target: Peroxisome proliferator-activated receptor delta (Homo sapiens) (UniProt Q03181); experiment: qHTS assay to identify small molecule agonists of the peroxisome proliferator-activated receptor delta (PPARd) signaling pathway (AID 743212; calls by dose curve)
Peroxisome proliferator-activated receptor delta (Homo sapiens), sequence (Q03181 whole entry, looked up): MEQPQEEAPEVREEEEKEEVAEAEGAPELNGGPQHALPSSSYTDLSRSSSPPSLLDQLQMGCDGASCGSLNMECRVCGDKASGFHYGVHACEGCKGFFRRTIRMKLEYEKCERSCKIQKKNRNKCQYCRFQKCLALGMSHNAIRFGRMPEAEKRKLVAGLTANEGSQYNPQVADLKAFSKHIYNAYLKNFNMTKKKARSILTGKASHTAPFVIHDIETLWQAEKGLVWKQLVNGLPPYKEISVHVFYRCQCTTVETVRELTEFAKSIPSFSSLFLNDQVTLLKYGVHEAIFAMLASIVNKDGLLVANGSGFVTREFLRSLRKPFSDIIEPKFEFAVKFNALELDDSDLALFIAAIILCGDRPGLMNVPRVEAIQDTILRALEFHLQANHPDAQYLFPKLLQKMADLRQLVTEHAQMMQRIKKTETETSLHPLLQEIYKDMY
Method in brief: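 Beta-lactamase reporter read by fluorescence (LiveBLAzer B/G FRET, 2 h, room temperature). Test agents, in DMSO, incubated at 37 C with PPARd-bla HEK293H cells.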

[10] = qHTS assay to identify small molecule antagonists of the peroxisome proliferator-activated receptor delta (PPARd) signaling pathway - cell viability counter screen (AID 743213); further: nearly all actives have a fitted effect of over 50% in size
Method in brief: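 Same-well viability: cells pre-incubated 5 h, dosed with compound plus 300 nM L165041, kept 17 h at 37 C, FRET substrate 2 h RT, then CellTiter-Glo 30 min RT and luminescence.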

[11] = target: Peroxisome proliferator-activated receptor delta (Homo sapiens) (UniProt Q03181); experiment: qHTS assay to identify small molecule antagonists of the peroxisome proliferator-activated receptor delta (PPARd) signaling pathway (AID 743215; active means well fitted inhibition curve with a large enough effect in the signal ratio in the repeat runs, not every such curve was filed as active; the % refers to the signal ratio;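 further: cells stimulated with agonist L165041 at 300 nM final during compound exposure; series mostly up to about 62 µM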)
Method in brief: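 Agonist L165041 (300 nM final) added with compound to PPARd-bla HEK293H UAS-bla reporter cells; 17 h incubation at 37 C. Read-out: LiveBLAzer FRET substrate, 2 h at room temperature, fluorescence intensity.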

[12] = qHTS assay to identify small molecule agonists of the farnesoid-X-receptor (FXR) signaling pathway - cell viability counter screen (AID 743218); further: nearly all actives have a fitted effect of over 45% in size
Method in brief: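 Viability counter screen in the same wells: CellTiter-Glo luminescence, 30 min room-temperature incubation, measured after the beta-lactamase read. Cells were GeneBLAzer FXR-UAS-bla HEK 293T, compound-treated 16 h at 37C.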

[13] = qHTS assay to identify small molecule antagonists of the farnesoid-X-receptor (FXR) signaling pathway - cell viability counter screen (AID 743221; active means well fitted cell-killing curve with a large enough effect in the repeat runs, not every such curve was filed as active; further: nearly all actives have a fitted effect of over 50% in size)
Method in brief: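 Multiplexed counter screen: viability of FXR-bla HEK 293T cells under agonist stimulation by chenodeoxycholic acid (50 uM, final) and test compound for 16 h at 37 C, measured by CellTiter-Glo luminescence in the reporter wells.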

[14] = target: Vitamin D3 receptor (Homo sapiens) (UniProt P11473); experiment: qHTS assay to identify small molecule antagonists of the vitamin D receptor (VDR) signaling pathway (AID 743223; active means well fitted inhibition curve with a large enough effect in the signal ratio in the repeat runs, not every such curve was filed as active; the % refers to the signal ratio)
Vitamin D3 receptor (Homo sapiens), sequence (P11473 whole entry, looked up): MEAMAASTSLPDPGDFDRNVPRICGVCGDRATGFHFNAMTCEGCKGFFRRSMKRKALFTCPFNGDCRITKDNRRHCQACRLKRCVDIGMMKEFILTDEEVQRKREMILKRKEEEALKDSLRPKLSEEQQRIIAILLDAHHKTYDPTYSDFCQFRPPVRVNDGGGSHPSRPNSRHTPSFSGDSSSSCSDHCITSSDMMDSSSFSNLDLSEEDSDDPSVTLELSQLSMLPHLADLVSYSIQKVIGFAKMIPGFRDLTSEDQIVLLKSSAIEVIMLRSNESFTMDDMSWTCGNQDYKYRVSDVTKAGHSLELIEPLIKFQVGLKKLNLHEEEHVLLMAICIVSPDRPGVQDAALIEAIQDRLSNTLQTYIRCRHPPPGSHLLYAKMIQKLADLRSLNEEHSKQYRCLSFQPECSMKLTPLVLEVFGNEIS
Method in brief: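 Cells carrying a VDR-driven beta-lactamase reporter (VDR-bla) were co-treated with compound and 3 nM final 1alpha,25-dihydroxyvitamin D3 for 16 h at 37C; reporter activity was measured as FRET substrate fluorescence after 2 h at room temperature.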

[15] = qHTS assay for small molecule activators of the heat shock response signaling pathway (AID 743210; active means well fitted activation curve with a large enough effect in the signal ratio in the repeat runs, with a control signal flat, not every such curve was filed as active; the % refers to the signal ratio; further: series mostly up to about 63 µM)
Method in brief: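 Heat shock element–beta-lactamase HeLa reporter cells; qHTS with compounds for 5 h at 37 C; detection by FRET substrate fluorescence after 2.5 h at RT.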

[16] = target: Vitamin D3 receptor (Homo sapiens) (UniProt P11473); experiment: qHTS assay to identify small molecule agonists of the vitamin D receptor (VDR) signaling pathway (AID 743222; calls by dose curve)
Method in brief: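 Agonist mode, beta-lactamase reporter: fluorescence from LiveBLAzer B/G FRET substrate (2 h, room temperature) read after 16 h compound treatment at 37 C of VDR-bla cells, which were pre-incubated 4 h after seeding.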

[17] = qHTS assay for small molecule agonists of the antioxidant response element (ARE) signaling pathway (AID 743202; active means well fitted activation curve with a large enough effect in the signal ratio in the repeat runs, not every such curve was filed as active; the % refers to the signal ratio)
Method in brief: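 Following a 16 h, 37 C exposure of reporter HepG2 cells (ARE-driven beta-lactamase, 2,000 cells/well) to compounds, FRET substrate was applied for 2 h at room temperature and fluorescence intensity recorded.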

[18] = qHTS assay for small molecule activators of the heat shock response signaling pathway - cell viability counter screen (AID 743209); further: nearly all actives have a fitted effect of over 50% in size
Method in brief: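 Cytotoxicity counter screen run in the same wells as the heat-shock bla reporter assay: HeLa HSE-bla cells, 5 h compound exposure at 37 C, viability read by CellTiter-Glo luminescence.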

[19] = target: Bile acid receptor (Homo sapiens) (UniProt Q96RI1); experiment: qHTS assay to identify small molecule antagonists of the farnesoid-X-receptor (FXR) signaling pathway (AID 743217; active means well fitted inhibition curve with a large enough effect in the signal ratio in the repeat runs, not every such curve was filed as active; the % refers to the signal ratio)
Bile acid receptor (Homo sapiens), sequence (Q96RI1 whole entry, looked up): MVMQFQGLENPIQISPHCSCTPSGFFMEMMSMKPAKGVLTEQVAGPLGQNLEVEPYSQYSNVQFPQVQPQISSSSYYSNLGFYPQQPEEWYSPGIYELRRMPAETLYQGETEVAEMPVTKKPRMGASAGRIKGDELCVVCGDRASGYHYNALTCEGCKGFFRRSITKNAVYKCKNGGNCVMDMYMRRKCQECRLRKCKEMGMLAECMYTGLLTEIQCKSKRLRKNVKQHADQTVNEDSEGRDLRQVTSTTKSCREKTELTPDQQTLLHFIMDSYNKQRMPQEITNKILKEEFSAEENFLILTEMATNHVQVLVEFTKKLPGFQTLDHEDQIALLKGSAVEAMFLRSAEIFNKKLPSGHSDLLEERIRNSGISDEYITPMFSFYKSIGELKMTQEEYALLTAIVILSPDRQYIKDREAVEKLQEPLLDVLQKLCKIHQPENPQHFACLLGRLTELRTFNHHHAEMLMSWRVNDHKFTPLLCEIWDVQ
Method in brief: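 Antagonist mode: chenodeoxycholic acid at 50 uM final stimulates a UAS-driven beta-lactamase reporter in HEK 293T FXR-bla cells during 16 h, 37C compound exposure. Read-out is FRET substrate fluorescence after 2 h at room temperature.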

[20] = target: Bile acid receptor (Homo sapiens) (UniProt Q96RI1); experiment: qHTS assay to identify small molecule agonists of the farnesoid-X-receptor (FXR) signaling pathway (AID 743220; active means well fitted activation curve with a large enough effect in the signal ratio in the repeat runs, not every such curve was filed as active; the % refers to the signal ratio)
Method in brief: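 FXR-UAS-bla HEK 293T cells carrying a UAS-driven beta-lactamase reporter were plated for 5 h at 37C/5% CO2, then exposed to DMSO-dissolved Tox21 10K compounds for 16 h at 37C. A LiveBLAzer B/G FRET substrate was loaded for 2 h at room temperature before fluorescence reading.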

Measured: Potency

CCOC(=O)/C=C/c1ccccc1
not listed: [15] | [16] | [17] | [18] | [19] | [20]
inactive: all other assays above

COc1cc(NS(=O)(=O)c2ccc(N)cc2)nc(OC)n1
not listed: [17] | [18] | [19] | [20]
inactive: all other assays above

COC(=O)c1ccccc1C(=O)c1ccc(OCCN2CCCCC2)cc1
not listed: [5] | [12]
inactive: all other assays above

BrCc1cccc(Oc2ccccc2)c1
not listed: [6] | [9] | [17] | [18] | [19] | [20]
inactive: all other assays above

CC(=O)Nc1ccc(S(=O)(=O)Nc2ccc([N+](=O)[O-])cc2)cc1
not listed: [10] | [11] | [15] | [16] | [17] | [19] | [20]
inactive: all other assays above

OCCN(CCO)c1cccc(Cl)c1
not listed: [9] | [11] | [14] | [17] | [18] | [19] | [20]
inactive: all other assays above

FC(F)(F)c1ccccc1-n1ccnc1
not listed: [9] | [12] | [15] | [17] | [19] | [20]
inactive: all other assays above
